Results filed as inconclusive are left out. The source made the active and inactive calls. How the source made its calls: active means hit-call score of the fitted dose curve at least 0.9, where 1 is the maximum; inconclusive means response in the unintended direction; inactive means score below 0.9.

As a reminder, the AC50 is the concentration giving half of the maximal activity seen.

Bile acid receptor (Homo sapiens), sequence (Q96RI1 whole entry, looked up, the tested form may be a part): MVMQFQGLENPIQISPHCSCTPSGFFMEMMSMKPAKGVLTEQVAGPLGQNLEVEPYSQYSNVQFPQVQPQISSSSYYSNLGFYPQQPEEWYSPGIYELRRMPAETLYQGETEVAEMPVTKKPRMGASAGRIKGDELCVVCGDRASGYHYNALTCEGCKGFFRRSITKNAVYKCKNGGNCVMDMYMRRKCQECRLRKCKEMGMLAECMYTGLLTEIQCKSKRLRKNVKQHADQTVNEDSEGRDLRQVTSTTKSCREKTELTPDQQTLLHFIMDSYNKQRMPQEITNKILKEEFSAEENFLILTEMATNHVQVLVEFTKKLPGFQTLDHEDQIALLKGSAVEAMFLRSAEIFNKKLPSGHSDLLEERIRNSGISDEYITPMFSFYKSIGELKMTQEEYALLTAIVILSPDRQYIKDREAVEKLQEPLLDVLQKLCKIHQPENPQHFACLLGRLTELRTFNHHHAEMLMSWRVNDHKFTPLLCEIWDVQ
Estrogen receptor (Homo sapiens), sequence (P03372 whole entry, looked up): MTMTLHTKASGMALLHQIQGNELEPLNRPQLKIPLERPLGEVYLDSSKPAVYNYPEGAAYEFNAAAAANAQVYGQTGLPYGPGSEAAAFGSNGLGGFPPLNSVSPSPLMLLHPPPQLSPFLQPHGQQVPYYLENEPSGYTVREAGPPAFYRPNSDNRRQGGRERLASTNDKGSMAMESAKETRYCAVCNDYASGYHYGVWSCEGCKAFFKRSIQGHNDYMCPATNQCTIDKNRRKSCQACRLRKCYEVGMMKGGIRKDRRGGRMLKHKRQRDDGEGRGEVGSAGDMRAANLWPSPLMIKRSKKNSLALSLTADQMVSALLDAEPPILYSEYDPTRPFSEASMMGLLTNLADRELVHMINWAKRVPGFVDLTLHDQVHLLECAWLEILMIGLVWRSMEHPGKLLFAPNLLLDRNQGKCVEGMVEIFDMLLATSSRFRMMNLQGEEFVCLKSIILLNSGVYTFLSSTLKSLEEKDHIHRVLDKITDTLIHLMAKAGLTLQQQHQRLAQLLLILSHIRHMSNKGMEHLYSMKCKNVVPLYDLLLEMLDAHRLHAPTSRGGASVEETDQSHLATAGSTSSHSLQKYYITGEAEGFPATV

The target of one assay is Estrogen receptor (Homo sapiens) (UniProt P03372). Briefly: OT_ERa_GFPERaERE_0120: Odyssey Thera (OT) 2-hour HeLa Transcription Induction Assay for Estrogen Receptor (AID 2283382). Put shortly:
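HeLa cells were dosed for 2 h, then GFP reporter induction was quantified by fluorescence microscopy with high-content image analysis. Gain of signal fitted against DMSO baseline.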
Regarding `OCCOCCO`, the compound was classed as inactive.

`Brc1ccc(Oc2ccccc2)cc1`: the result was inactive.

For the compound `Cn1cc(-c2ccccc2)c(=O)c(-c2cccc(C(F)(F)F)c2)c1`, the call was inactive.

Consider `CCC12COCN1COC2`, for which the compound was classed as inactive.

For `COc1cc(C=O)cc2c1[C@H](COC(N)=O)[C@]1(OC(C)=O)ON2C[C@H]2[C@@H]1N2C(C)=O`, the call was inactive.

Take `Clc1ccc(C(c2ccc(Cl)cc2)C(Cl)Cl)cc1`: the AC50 was 12 µM (active).

In the case of `CCCCCCCCCCCCCN1CC(C)OC(C)C1` (stereo not given), the compound was classed as inactive.

As to `CC(C)COC(=O)c1ccccc1C(=O)OCC(C)C`, the AC50 is 13 µM (active).

As to `CCOc1cccc(C2(N3CCN(c4ccccc4)CC3)CCC(C)CC2)c1` (stereo not given), the outcome was inactive.

Regarding `OCCCBr`, the outcome was inactive.

For `[O-][Cl+]O`, the compound was classed as inactive.

As to `ClC1=C(Cl)C2(Cl)C3C(Cl)C=CC3C1(Cl)C2(Cl)Cl` (stereo not given), the call was inactive.

Take `N#CC(Br)Br`: the compound was classed as inactive.

Consider `Cc1ccc([N+](=O)[O-])cc1`, for which the outcome was inactive.

For the next assay, the target named is Bile acid receptor (Homo sapiens) (UniProt Q96RI1). Briefly: OT_FXR_FXRSRC1_0480: Odyssey Thera (OT) 8-hour HEK293T Protein-Complementation Assay for Farnesoid X receptor/SRC-1 Co-activator (AID 2283383). Put shortly:
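HEK293T protein-fragment complementation assay: FXR and SRC-1 coactivator are fused to reporter fragments, and their interaction restores a fluorescent reporter. Readout was taken 8 h after dosing, with gain of signal fit relative to DMSO.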
Regarding `O=P(OCCCl)(OCCCl)OCCCl`, the call was inactive.

In the case of `c1ccc(NNc2ccccc2)cc1`, the compound was classed as inactive.

On to `CN(C)c1ccccc1`, for which the result was inactive.

Consider `CN(C)C(=O)Nc1ccc(Cl)cc1`, for which the result was inactive.

Consider `Clc1ccccc1Cl`, for which the call was inactive.

Consider `OCCCl`, for which the compound was called inactive.

As for `ClCCOCCCl`, the call was inactive.

Consider `Nc1ccc(Cc2ccc(N)cc2)cc1`, for which the result was inactive.

Turning to `CC(C)COC(=O)c1ccccc1C(=O)OCC(C)C`, the AC50 was 17.7 µM (active).

`CN(C)c1ccc(C(=O)c2ccc(N(C)C)cc2)cc1`: the concentration at half-maximal activity (AC50) is 49 µM (active).

For `Clc1ccc(C(c2ccc(Cl)cc2)C(Cl)(Cl)Cl)cc1`, the AC50 was 11.2 µM (active).

As to `CS(=O)(=O)NC(=O)c1cc(Oc2ccc(C(F)(F)F)cc2Cl)ccc1[N+](=O)[O-]`, the compound was called inactive.

On to `CCN(CC)N=O`, for which the compound was called inactive.

Another assay shares this target. Briefly: OT_FXR_FXRSRC1_1440: Odyssey Thera (OT) 24-hour HEK293T Protein-Complementation Assay for Farnesoid X receptor/SRC-1 Co-activator (AID 2283384). Put shortly:
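HEK293T cells, 24 h after chemical dosing. FXR–SRC-1 coactivator interaction read as fluorescence from protein-fragment complementation of a split reporter. Gain of signal fitted against DMSO baseline.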
Turning to `OCCOCCO`, the compound was called inactive.

In the case of `O=P(OCCCl)(OCCCl)OCCCl`, the call was inactive.

On to `c1ccc(NNc2ccccc2)cc1`, for which the call was inactive.

As to `CN(C)c1ccccc1`, the result was inactive.

For `CN(C)C(=O)Nc1ccc(Cl)cc1`, the AC50 was 66.9 µM (active).

Consider `Clc1ccccc1Cl`, for which the call was inactive.

For the compound `ClCCOCCCl`, the call was inactive.

Regarding `Nc1ccc(Cc2ccc(N)cc2)cc1`, the compound was called inactive.

On to `CC(C)COC(=O)c1ccccc1C(=O)OCC(C)C`, for which the outcome was inactive.

As for `CN(C)c1ccc(C(=O)c2ccc(N(C)C)cc2)cc1`, the half-maximal activity concentration (AC50) is 0.699 µM (active).

As for `Clc1ccc(C(c2ccc(Cl)cc2)C(Cl)(Cl)Cl)cc1`, the compound was called inactive.

As for `N#CC(Br)Br`, the compound was classed as inactive.

With `CCN(CC)N=O`, the outcome was inactive.

The values above are taken from PubChem BioAssay (EPA / NIEHS).
